The source of these data is PubChem BioAssay AID1626 (SRMLSC, 2009).

Each structure is given as a SMILES string. The campaign covered roughly 220,000 compounds. About 2,000 (0.91%) were called active. Inconclusive results (about 2%) are left out. Not all results are given here. Results with a measured potency or affinity are listed apart. Unmarked numbers belong to inactive results. Rule as the data show it: inconclusive = inhibition above about 80% without an active follow-up result; inactive = below that; test concentration not stated here.

This test is described as follows: M. tuberculosis H37Rv growth inhibitors, H37Rv strain (AID 1626).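 Also: bacteria incubated seven days before Alamar blue readout; 0% = bacteria only wells and 100% = bacteria with antibiotic wells.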 The conditions noted are these: stronger effect = higher value, concentration not given here.
Consider `CCCc1cc(=O)oc2c(C)c(OCC(=O)c3ccc(N4CCCC4)cc3)ccc12`, for which the inhibition is 15.8%.
As for `COCCNC(=O)c1onc(CSc2ccc(C(C)C)cc2)c1C(=O)O`, the inhibition was -18.6%.
Regarding `O=C1C2C3CCC(C3)C2C(=O)N1c1ccc(OS(=O)(=O)c2ccccc2)cc1` (stereo unspecified), the inhibition is -1.92%.
Then `CCOC(=O)c1nn(-c2ccc(Cl)cc2)c2nc(CC)c(C#N)c(=O)n12`, with 1.58%.
In the case of `Cc1cccc(C)c1OCC(=O)OC/C(O)=C(\C#N)c1nc2ccccc2[nH]1`, the inhibition is 3.83%.
Next, `Cc1cc(C)cc(OCC(=O)OC/C(O)=C(\C#N)c2nc3ccccc3[nH]2)c1`: 13%; `CC(C)C(=O)OC/C(O)=C(\C#N)c1nc2ccccc2[nH]1`: -0.61%.
Then `N#C/C(=C(/O)COC(=O)CSc1ccc(Cl)cc1)c1nc2ccccc2[nH]1`, with 76.2%; and `Cc1cc(Br)ccc1SCC(=O)OC/C(O)=C(\C#N)c1nc2ccccc2[nH]1`, with 77.9%.
Take `COCC(=O)OC/C(O)=C(\C#N)c1nc2ccccc2[nH]1`: the inhibition is 43.4%.
Next, `Cc1ccccc1NC(=O)Cc1nnc(SCc2ccc(Cl)c(Cl)c2)n1C`: -3.35%.
Next, `COc1cccc(C(=O)NNC(=S)NC2CCCCC2)c1`: 4.93%.
`CCCn1c(SCC(=O)Nc2ccccc2C(=O)OC)nc2c1c(=O)n(C)c(=O)n2C`: the inhibition is 0.72%.
With `O=C(CCl)NCc1c(Cl)cccc1-n1cccc1`, the inhibition was -3.53%.
Take `COCCOC(=O)c1c(NC(=O)CN2c3ccccc3CC2C)sc(C(N)=O)c1C` (stereo unspecified): the inhibition was 6.79%.
Next, `O=C(COC(=O)c1cccc(Cl)c1Cl)NCCN1C(=O)CSC1=O`: -1.16%; `O=S(=O)(c1cc(Cl)ccc1Br)N1CCCCC1`: 3.97%.
Consider `CCOC(=O)N1CCC(Nc2nc3ccccc3n3cnnc23)CC1`, for which the inhibition was 4.5%.
Then `Cc1ccc(-c2csc(NC(=O)C[n+]3cc(-c4ccccc4)n4c3CCC4)n2)cc1`, with 75.7%.
Then `O=C(C[n+]1cc(-c2ccccc2)n2c1CCC2)Nc1nc(-c2ccccc2)cs1`, with 77.8%; and `Cc1ccc(-c2c[n+](CC(=O)Nc3c(C)cccc3C)c3n2CCC3)cc1`, with -1.5%.
Next, `Cc1ccc(NC(=O)C[n+]2cc(-c3ccc(C)cc3)n3c2CCC3)cc1`: 0.55%.
`CC(C)(CO)NCc1ccc(Br)cc1`: the inhibition is 1.99%.
Then `C/C(=N/NC(=O)CN1CCN(Cc2ccccc2Cl)CC1)c1ccco1`, with -5.99%; and `CNC(=O)COC(=O)/C=C/c1ccco1`, with -4.68%; and `COC(=O)C1CC(=O)N(Cc2ccccc2)C1` (stereo unspecified), with -1.62%.
Then `COc1ccc(C2C(C(=O)OCC(=O)NC(C)(C)C)CCC(=O)N2c2ccc(C)cc2)cc1OC` (stereo unspecified), with 70.3%; and `CCOC(=O)c1c(NC(=O)C(=O)N/N=C/c2ccc(OCC)cc2)sc2c1CCCCC2`, with 2.16%.
Next, `O=C(Cc1sc(-c2ccccc2Cl)nc1-c1ccccc1)Nc1ccc(F)cc1`: -0.94%; `CC(C)CCN1C(=O)c2ccc(C(=O)NCc3ccco3)cc2C1=O`: 4.17%.
Regarding `COc1cc(C2NCCc3c2[nH]c2ccccc32)ccc1OC(C)C` (stereo unspecified), the inhibition is 1.05%.
Consider `COc1ccc(C2NCCc3c2[nH]c2ccccc32)cc1CN1CCc2cc(OC)c(OC)cc2C1C` (stereo unspecified), for which the inhibition is 4.52%.
Then `Cc1ccc(N(CC(=O)NCCSc2nc3ccccc3s2)S(=O)(=O)c2ccccc2)c(C)c1`, with 9.8%; and `COC(=O)c1ccc(/C=C(\C#N)c2nc3ccccc3s2)cc1`, with 3.69%; and `CNC(=O)Nc1cccc2cccnc12`, with -8.8%.
Next, `Cc1ccc(S(=O)(=O)Nc2cccc3cccnc23)cc1`: -2.94%.
Regarding `CN(CCc1ccccn1)C(=S)Nc1ccc(Cl)c(Cl)c1`, the inhibition is 3.62%.
Then `COc1ccc(NS(=O)(=O)c2cnc[nH]2)cc1`, with 5.45%.
As for `Cc1[nH]n(-c2ccccc2)c(=O)c1C(=O)c1ccccc1`, the inhibition is -0.23%.
Then `Cc1[nH]n(-c2ccccc2)c(=O)c1C(=O)c1ccc(Cl)cc1`, with -3.87%.
For the compound `CCn1c(=O)c(=O)[nH]c2cc(C(=O)N3CCN(c4ccccc4F)CC3)ccc21`, the inhibition is 7.44%.
Then `Nc1ccc(C(=O)OCC(=O)N2c3ccccc3Sc3ccccc32)cc1[N+](=O)[O-]`, with -1.19%; and `Cc1cccc(C)c1N=Cc1c(O)n(-c2nccs2)c(=O)c2ccccc12`, with 2.79%.
Next, `Cc1ccc(N=Cc2c(O)n(-c3nccs3)c(=O)c3ccccc23)cc1`: -4.95%; `Clc1ccc(Cl)c(-c2ccc(/C=N/c3ncn[nH]3)o2)c1`: 6.69%.
Regarding `Cc1cc(C(=O)N/N=C/c2ccc(-c3ccc(C)c(Cl)c3)o2)n[nH]1`, the inhibition is 56.6%.
For `COc1cccc(CN(C)Cc2nc3cc(C(F)(F)F)ccc3c(=O)[nH]2)c1`, the inhibition was 4.79%.
Next, `CSc1ccc(CN(C)Cc2nc3cc(C(F)(F)F)ccc3c(=O)[nH]2)cc1`: 91.3%; `CC(C)C(=O)NNC(=O)c1c(O)c2ccccc2[nH]c1=O`: -10.7%.
Then `Cc1cc(C)n(-c2ncc3c(n2)N(CCO)CCOC3=O)n1`, with 10.4%; and `CCN(CC)c1ccc(/C=C/C(=O)c2cccnc2)cc1`, with 16.5%.
Next, `O=C(/C=C/c1cccc(O)c1)c1cccnc1`: 53.2%; `O=C(/C=C/c1ccccc1Cl)c1cccnc1`: -7.55%; `O=C(/C=C/c1cccnc1)c1ccc(O)cc1`: -0.25%.
For the compound `O=C(/C=C/c1ccc([N+](=O)[O-])cc1)c1cccnc1`, the inhibition is 11.1%.
Next, `N#Cc1ccc(/C=C/C(=O)O)cc1`: -0.8%.
Take `O=C(/C=C/c1ccccc1)c1ccccc1`: the inhibition was 10.5%.
Then `CN(C)c1ccc(/C=C/C(=O)c2cccnc2)cc1`, with 3.22%.
Then `CC(C)(C)CC(C)(C)NC(=S)NC1CCN(Cc2ccccc2)CC1`, with -15.9%; and `Cc1ccc(NC(=S)Nc2cccc(-c3n[nH]c(=S)o3)c2)cc1`, with 10.2%; and `O=C(COC(=O)/C=C/c1ccc(Cl)cc1)NCCC1=CCCCC1`, with -4.53%.
Next, `Cc1cccc(C(=O)NCC2CCCO2)c1` (stereo unspecified): -2.3%; `Cc1ccc(CNC(=O)C(=O)NCC2OCCN2S(=O)(=O)c2cccs2)cc1` (stereo unspecified): -2.36%; `CCOC(=O)c1c[nH]n(-c2ccc(C)cc2)c1=O`: -7.4%.
For the compound `Cc1onc(-c2ccccc2Cl)c1C(=O)Nc1ncn[nH]1`, the inhibition is 6.99%.
Next, `CCOC(=O)C1CCCN(Cc2cc(Br)c(OC)cc2OC)C1` (stereo unspecified): 1.19%; `Cc1cc(C(=O)N(CCC#N)Cc2cccs2)no1`: -6.57%; `CCOc1ccc(C(C)NC(=O)C2CCC2)cc1` (stereo unspecified): 1.59%.
On to `COCc1nnc(SCC(=O)NCc2ccccc2)n1-c1ccccc1`, for which the inhibition was -6.68%.
Next, `COc1ccccc1NC(=O)C1=C(C)NC2=C(C(=O)CCC2)C1c1ccc2c(c1)OCO2` (stereo unspecified): -0.94%; `O=C(/C=C/c1ccc(Cl)c([N+](=O)[O-])c1)Nc1cccnc1`: -11.5%.
Then `O=C(/C=C/c1ccc(Cl)c([N+](=O)[O-])c1)NCc1cccnc1`, with 2.22%; and `Cc1nc(C(=O)Nc2ccc(F)cc2)nn1-c1ccc([N+](=O)[O-])cc1`, with -5.91%; and `CCC1(C)Cc2ccccc2C(Nc2c(C)n(C)n(-c3ccccc3)c2=O)=N1` (stereo unspecified), with -6.85%.
Then `Cc1nc(-c2cccc(NC(=O)C3CCCCC3)c2)cs1`, with -1.02%.
Turning to `COc1cccc(-c2nc(-c3ccc4c(c3)NC(=O)CO4)cs2)c1`, the inhibition was 22.4%.
With `COc1ccccc1Nc1nc(-c2ccc3c(c2)NC(=O)CO3)cs1`, the inhibition was -3.16%.
Then `CCC(C(=O)Nc1cc(Cl)c(OC)cc1OC)c1ccccc1` (stereo unspecified), with -3.66%.
Then `CC(=O)OC(C(=O)Nc1ccccc1)C(C)S(=O)(=O)c1ccccc1` (stereo unspecified), with -4.23%.
As for `O=C(Nc1ccccc1Cl)O/N=C/c1ccncc1`, the inhibition is -1.05%.
Consider `CC(C)C(=O)Nc1ccc(C(=O)NNC(=O)NC2CCCCC2)cc1`, for which the inhibition was -3.11%.
Next, `COc1cccc(NC2c3ccccc3C(=O)N2Cc2ccccc2Cl)c1` (stereo unspecified): 8.87%; `O=C(COC(=O)c1ccc2ccccc2n1)c1ccc(F)cc1`: -7.45%.
Next, `O=C(OCc1ccc([N+](=O)[O-])cc1)c1ccc2ccccc2n1`: 40.4%.
Take `O=C(O)CSc1nc2ccccc2[nH]1`: the inhibition is -9.58%.
Turning to `O=C(CSc1nc2ccccc2s1)N1c2ccccc2Sc2ccccc21`, the inhibition was 1.29%.
Next, `COc1ccc(NC(=O)COC(=O)c2cc(SC)ccc2Cl)c(OC)c1`: 10.1%.
Next, `COc1ccc(C(C)(C)C)cc1NC(=O)COC(=O)c1ncc(Cl)c(Cl)c1Cl`: -2.28%.
Then `O=C1c2cccc3c([N+](=O)[O-])ccc(c23)C(=O)N1c1nccs1`, with -1.82%.
With `Cc1ccc(N2C(=O)c3cccc4c([N+](=O)[O-])ccc(c34)C2=O)c2cccnc12`, the inhibition is -2.68%.
Then `O=C1c2cccc3cccc(c23)C(=O)N1CC1CCCO1` (stereo unspecified), with 0.46%; and `O=C1c2cccc3cccc(c23)C(=O)N1c1ccccn1`, with 2%.
Then `O=C1c2cccc3cccc(c23)C(=O)N1Cc1cccnc1`, with -2.19%; and `O=C1c2ccc(Oc3cccc([N+](=O)[O-])c3)cc2C(=O)N1c1ccccn1`, with -2.15%.
Next, `O=C1c2ccccc2C(=O)N1CC1CCCO1` (stereo unspecified): -1.11%.
Take `O=C1c2ccc3c4c(ccc(c24)C(=O)N1Cc1cccnc1)C(=O)N(Cc1cccnc1)C3=O`: the inhibition is 7.76%.
